Among the data in PubChem BioAssay (EPA / NIEHS) are outcome and AC50 values, retold here.

Several values for one entry are separate records, joined by “and”; a condition that tells them apart may be missing. Equal entries are not always repeated. More than one record can exist for a structure, and the calls need not agree. Activity calls are given as the source filed them. How the source made its calls: active means hit-call score of the fitted dose curve at least 0.9, where 1 is the maximum; inactive means score below 0.9.

Read-out in test [1]: Macrophage colony-stimulating factor (MCSF), CSF1 (gene 1435)
As to the kind of experiment: BSK_hDFCGF_MCSF: BioMAP Diversity Plus: hDFCGF Assay for Macrophage colony-stimulating factor (MCSF) Biomarker Activity (AID 2283060). The settings on record: primary human foreskin fibroblasts; actives raise or lower the signal. The method, boiled down:
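M-CSF levels read by ELISA at 24 h post-dosing in human skin fibroblasts. Parallel cultures stained with SRB assessed cytotoxicity at the same time point; response fitted in both directions against the DMSO baseline.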

Test [2] in a line: BSK_hDFCGF_SRB: Viability Assessment in the BioMAP Diversity Plus: hDFCGF Assay (AID 2283061).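 Further: cells exposed to compound for 24 h before the read.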 The settings on record: primary human foreskin fibroblasts. Put shortly:
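Viability was read as total protein: after 10% TCA fixation, wells were stained with 0.1% sulforhodamine B and read at 560 nm. Primary human foreskin fibroblasts were dosed for 24 h, with bidirectional fitting versus DMSO.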

Read-out in test [3]: TIMP metallopeptidase inhibitor 1 (TIMP1), TIMP1 (gene 7076)
As to the kind of experiment: BSK_hDFCGF_TIMP1: BioMAP Diversity Plus: hDFCGF Assay for TIMP metallopeptidase inhibitor 1 (TIMP1) Biomarker Activity (AID 2283062). The settings on record: primary human foreskin fibroblasts; actives raise or lower the signal. The method, boiled down: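 TIMP-1 measured by ELISA 24 h after chemical dosing of primary human skin fibroblasts, with gain or loss fitted relative to DMSO. Parallel SRB staining (560 nm) monitored overt cytotoxicity.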

Read-out in test [4]: Monokine induced gamma interferon (MIG), CXCL9 (gene 4283)
As to the kind of experiment: BSK_hDFCGF_MIG: BioMAP Diversity Plus: hDFCGF Assay for Monokine induced gamma interferon (MIG) Biomarker Activity (AID 2283063). The settings on record: primary human foreskin fibroblasts; actives raise or lower the signal. The method, boiled down: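 Human primary foreskin fibroblasts in the hDFCGF system, exposed to test chemical for 24 h; MIG measured by ELISA. Bidirectional curve fitting against DMSO negative control as activity baseline.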

Read-out in test [5]: Matrix Metallopeptidase 1 (MMP1), MMP1 (gene 4312)
As to the kind of experiment: BSK_hDFCGF_MMP1: BioMAP Diversity Plus: hDFCGF Assay for Matrix Metallopeptidase 1 (MMP1) Biomarker Activity (AID 2283064). The settings on record: primary human foreskin fibroblasts; actives raise or lower the signal. Put shortly: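 Primary human foreskin fibroblasts exposed to chemicals for 24 h; MMP1 measured by ELISA. Cytotoxicity tracked by SRB staining in parallel cultures; bidirectional fit relative to DMSO.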

Read-out in test [6]: Vascular cell adhesion molecule 1 (VCAM1), VCAM1 (gene 7412)
As to the kind of experiment: BSK_hDFCGF_VCAM1: BioMAP Diversity Plus: hDFCGF Assay for Vascular cell adhesion molecule 1 (VCAM1) Biomarker Activity (AID 2283065).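 On AC50: VCAM-1 protein level quantified by ELISA after 24 h chemical exposure.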 The settings on record: primary human foreskin fibroblasts; actives raise or lower the signal. The method, boiled down: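 ELISA readout of VCAM-1 on human dermal fibroblast primary cultures, 24 h after chemical exposure. Gain or loss of signal fitted in both directions against DMSO baseline.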

Read-out in test [7]: Plasminogen activator inhibitor-1 (PAI1), SERPINE1 (gene 5054)
As to the kind of experiment: BSK_hDFCGF_PAI1: BioMAP Diversity Plus: hDFCGF Assay for Plasminogen activator inhibitor-1 (PAI1) Biomarker Activity (AID 2283066). The settings on record: primary human foreskin fibroblasts; actives raise or lower the signal. The method, boiled down: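 PAI-1 levels, determined by ELISA, served as the endpoint in human foreskin fibroblast cultures exposed to compound for 24 h, with DMSO as baseline.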

Read-out in test [8]: Intercellular Adhesion Molecule 1 (ICAM1), ICAM1 (gene 3383)
Nature of the test: BSK_KF3CT_ICAM1: BioMAP Diversity Plus: KF3CT Assay for Intercellular Adhesion Molecule 1 (ICAM1) Biomarker Activity (AID 2283067). The settings on record: primary human keratinocytes with fibroblasts; actives raise or lower the signal. The method, boiled down:
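Cell-surface ICAM-1 was measured by ELISA 24 h after dosing primary human skin keratinocytes co-cultured with fibroblasts. Parallel SRB staining tracked overt cytotoxicity. Gain or loss of signal was fitted relative to DMSO.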

Read-out in test [9]: Interferon-gamma inducible Protein 10 (IP10), CXCL10 (gene 3627)
As to the kind of experiment: BSK_KF3CT_IP10: BioMAP Diversity Plus: KF3CT Assay for Interferon-gamma inducible Protein 10 (IP10) Biomarker Activity (AID 2283068). The settings on record: primary human keratinocytes with fibroblasts; actives raise or lower the signal. The method, boiled down:
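ELISA read-out of IP-10 after 24 h chemical dosing of human skin primary co-culture (keratinocytes, foreskin fibroblasts). Gain or loss of signal relative to DMSO, bidirectional curve fit.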

Test [10] can be described thus: BSK_KF3CT_SRB: Viability Assessment in the BioMAP Diversity Plus: KF3CT Assay (AID 2283069).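 Further: total protein by sulforhodamine B staining as a cytotoxicity measure; read 24 h after compound addition.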 The settings on record: primary human keratinocytes with fibroblasts. The method, boiled down:
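Human keratinocyte and foreskin fibroblast co-culture exposed to chemical for 24 h. Total protein measured in parallel cultures by 0.1% sulforhodamine B staining after 10% TCA fixation, read at 560 nm; bidirectional fit relative to DMSO.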

In the case of `CCOC(=O)CC(SP(=O)(OC)OC)C(=O)OCC` (centres undefined), the outcome in test [1], in test [2], in test [3], in test [4], in [5] and in test [7] was inactive. Moreover, the outcome in test [8], in test [9] and in test [10] was inactive. In addition, the AC50 in test [6] is 10.8 µM (active).

`O=[N+]([O-])c1cc(C(F)(F)F)c(Cl)c([N+](=O)[O-])c1Nc1ncc(C(F)(F)F)cc1Cl`: the AC50 in [1] was 1.17 µM (active) and 6.88 µM (active); in test [2], 810 nM (active) and 9.49 µM (active); in test [3], 1.12 µM (active); in test [4], 1.32 µM (active) and 8.98 µM (active); in test [5] it was 1.59 µM (active) and 10.6 µM (active); in test [6], 954 nM (active) and 7.64 µM (active). Besides, the AC50 is 859 nM (active) and 9.54 µM (active) in test [7]; 1.15 µM (active) and 9.82 µM (active) in test [8]; 7.9 µM (active) in test [9]; 741 nM (active) and 5.95 µM (active) in test [10]. The result in [3] was inactive.

Consider `CCCSP(=O)(OCC)Oc1ccc(Br)cc1Cl` (centres undefined), for which the half-maximal activity concentration (AC50) in [1] was 17.4 µM (active); in test [6], 27.7 µM (active); in [10] it was 22.7 µM (active). Moreover, the outcome in [2], in test [3], in test [4], in test [5], in test [7] and in test [8] was inactive. In [9], the outcome was inactive.

For the compound `O=C(O)c1cc(Oc2ccc(C(F)(F)F)cc2Cl)ccc1[N+](=O)[O-]`, the result in test [1], in test [2], in [3], in test [4], in [5] and in [6] was inactive. In addition, the result in [7], in [8], in [9] and in test [10] was inactive.

`CCCCN(CC)c1c([N+](=O)[O-])cc(C(F)(F)F)cc1[N+](=O)[O-]`: the AC50 in test [1] is 29.8 µM (active); in [2], 30.1 µM (active); in [5], 4.66 µM (active); in [7] it was 31.1 µM (active); in test [9], 27.9 µM (active). In addition, the outcome in [3], in test [4], in test [6], in test [8] and in test [10] was inactive.

For `COP(=O)(OC)OC(Br)C(Cl)(Cl)Br` (centres undefined), the AC50 in test [1] was 16.4 µM (active); in test [2], 20 µM (active); in [3], 15.7 µM (active); in test [4], 17.5 µM (active); in test [5] it was 32.7 µM (active); in [6], 13.4 µM (active). Also, the AC50 in test [7] is 30.1 µM (active); in test [8], 31.1 µM (active); in [9], 30 µM (active); in [10], 26.1 µM (active).

`COc1ccc(C(=CC(=O)N2CCOCC2)c2ccc(Cl)cc2)cc1OC`: the result in test [1], in [2], in test [3], in [4], in [5] and in test [6] was inactive. Besides, the result in test [8], in test [9] and in [10] was inactive. The AC50 in [7] was 7.96 µM (active).

With `Cc1ccn2nc(S(=O)(=O)Nc3c(F)cccc3F)nc2n1`, the result in [1], in [2], in test [3], in [4], in test [5] and in test [6] was inactive. For the same compound, the result in test [7], in test [8], in [9] and in test [10] was inactive.

As to `CNC(=O)ON=C(SC)C(=O)N(C)C`, the result in test [1], in [2], in test [3], in test [4], in test [5] and in [6] was inactive. Further, the outcome in test [7], in test [8], in test [9] and in [10] was inactive.

On to `CC(=NC#N)N(C)Cc1ccc(Cl)nc1`, for which the outcome in [1], in [2], in [3], in test [4], in test [5] and in test [6] was inactive. The result in test [7], in [8], in test [9] and in [10] was inactive.

`CN(C)NC(=O)CCC(=O)O`: the outcome in test [1], in [2], in test [3], in test [4], in [5] and in test [6] was inactive. Besides, the outcome in test [7], in [8], in [9] and in test [10] was inactive.

Consider `COc1cc(OC)nc(Sc2cccc(Cl)c2C(=O)O)n1`, for which the outcome in test [1], in [2], in test [3], in test [4], in [5] and in test [6] was inactive. The result in test [7], in test [8], in test [9] and in test [10] was inactive.

With `COP(=O)(OC)C(O)C(Cl)(Cl)Cl` (centres undefined), the result in test [1], in test [2], in [3], in [4], in test [5] and in [6] was inactive. The result in test [7], in test [8], in test [9] and in test [10] was inactive.

As for `CN(C)[C@@H]1C(=O)C(C(N)=O)=C(O)[C@@]2(O)C(=O)C3=C(O)c4c(O)cccc4[C@@](C)(O)[C@H]3[C@H](O)[C@@H]12`, the half-maximal activity concentration (AC50) in test [1] is 23.3 µM (active); in test [4] it was 31.6 µM (active); in test [6], 28.6 µM (active). Further, the outcome in test [1], in test [2], in test [3], in test [4], in test [5] and in [6] was inactive. In addition, the outcome in [7], in test [8], in [9] and in test [10] was inactive.

On to `CCC(=O)Nc1ccc(Cl)c(Cl)c1`, for which the outcome in test [1], in [2], in test [3], in test [4], in test [5] and in [6] was inactive. Also, the result in test [7], in test [8], in [9] and in [10] was inactive.

`C#CCC1=C(C)C(OC(=O)C2C(C=C(C)C)C2(C)C)CC1=O` (centres undefined): the AC50 in test [1] is 29.2 µM (active); in [2] it was 33.3 µM (active); in test [4], 37 µM (active); in test [5], 31.6 µM (active); in test [6], 34.8 µM (active); in test [7] it was 32 µM (active). Further, in [10], the concentration at half-maximal activity (AC50) is 22.3 µM (active). Moreover, the result in test [3], in [8] and in [9] was inactive.

As for `CCCOc1nn(C(=O)NS(=O)(=O)c2ccccc2C(=O)OC)c(=O)n1C`, the outcome in [1], in test [2], in [3], in test [4], in test [5] and in test [6] was inactive. Moreover, the result in test [7], in test [8], in test [9] and in test [10] was inactive.

By AC50 is commonly meant the concentration at which the activity in the assay is half-maximal.
